Screens as filed in PubChem BioAssay.
C diff growth: C. difficile growth inhibitors, primary screen, HTS; Clostridium difficile clinical isolate growth, OD600, 24 h; hits give low values; growth activity, negative = inhibition, % at 16 µg/mL (by protocol); actives 0.25% (n = 86,000); AID 1259249, 2017;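 active = mean growth activity at or below -80% and every replicate also at or below -80%; inconclusive = mean at or below -80% but some replicate above -80%; inactive = mean growth activity above -80%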
Pf Dd2 inh: P. falciparum Dd2 growth inhibitors, primary screen, SYBR Green fluorescence, single dose replicates; actives 2.3% (n = 94,000); 72 h; hits give low values; activity change, % at 10 µM; AID 1159554, 2015; in the data active = activity change below about -80%; inconclusive = no clear call, values can overlap the other calls
T cruzi growth-1: T. cruzi intracellular proliferation inhibitors, primary screen, cell-based, beta-gal Tulahuen parasites, NIH3T3 host, luminescence. T. cruzi beta-gal in NIH3T3, GalScreen luminescence, 90 h. inhibition, % at 8.34 µM. actives 5.9% (n = 77,000);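 active = mean inhibition above about 93%, with at least 55% of replicates each passing it, limit read from the data, passing the limit was not always enough; inconclusive = only one of those two conditions holds; inactive = neither condition holds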
T cruzi growth-2: T. cruzi intracellular proliferation inhibitors, confirmation, cell-based, NIH3T3 host, beta-gal parasite, luminescence, cherry-pick | actives 72% (n = 5,600) | shares compounds with T cruzi growth-1 | inhibition, % at 8.35 µM | T. cruzi beta-gal in NIH3T3, GalScreen luminescence, 90 h;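 active = mean replicate inhibition above about 95% and at least 55% of replicates individually reaching it, limit read from the data; inconclusive = only one of the two criteria is met; inactive = neither criterion is met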
T cruzi growth-3: inhibitors of intracellular T. cruzi replication, confirmation, NIH3T3 host cells, beta-gal parasites, cherry-pick, set 2 | shares compounds with T cruzi growth-1 | T. cruzi beta-gal in NIH3T3, GalScreen luminescence, 90 h | inhibition, % at 2.09 µM | actives 21% (n = 5,600);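 active = mean inhibition above about 95%, with at least 55% of replicates also reaching it, limit read from the data; inconclusive = meets just one of the two conditions; inactive = meets neither condition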
3T3 cytotox: cytotoxicity in mouse NIH/3T3 fibroblasts, confirmation, cytotoxicity control for T. cruzi proliferation inhibitor project, cell-based, cherry-pick, single point | actives 14% (n = 5,600) | shares compounds with T cruzi growth-1 | AID 651742, 2012 | cytotoxicity (signal decrease), % at 8.35 µM | NIH/3T3 viability, CellTiter-Glo ATP luminescence, 90 h;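 active = mean signal decrease across replicates above about 35% based on untreated-well scatter, with enough replicates individually passing, limit read from the data; inconclusive = no rule stated though some were filed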
NIH3T3 tox 2: NIH/3T3 fibroblast cytotoxicity, confirmation, cytotoxicity control, cell-based, cherry-pick, single point, set 2; actives 56% (n = 5,600); inhibition, % at 24.9 µM; AID 651744, 2012; NIH/3T3 viability, CellTiter-Glo ATP luminescence, 90 h; shares compounds with T cruzi growth-1;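 active = mean loss of cell viability signal at or above a set limit, and enough replicates individually reaching it; inconclusive = meets only the mean limit or only the replicate share; inactive = meets neither condition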
Of the large screens only hits and unclear results are named; the others gave an inactive call (follow-up assays come after a bar, where shown). Compounds with a hit are over-represented: about 6.8% of the library has one in this group of screens.

O=C([C@H]1[C@H](CO)[C@H]2Cn3c(cccc3=O)[C@@H]1N2Cc1cccc(Cl)c1)N1CCCCC1	none
COc1ccc(S(=O)(=O)N(C)C[C@H]2OCCCC[C@H](C)Oc3ccc(NS(=O)(=O)c4cccs4)cc3C(=O)N([C@@H](C)CO)C[C@@H]2C)cc1	T cruzi growth-1 107 | T cruzi growth-2 112 | T cruzi growth-3 inactive | 3T3 cytotox inactive | NIH3T3 tox 2 inactive
CCCNC(=O)[C@H]1[C@H](CO)[C@H]2Cn3c(cccc3=O)[C@@H]1N2C(=O)C1CCCC1	none
C[C@H](CO)N1C[C@H](C)[C@@H](CN(C)S(=O)(=O)c2cn(C)cn2)Oc2cc(C#Cc3ccccc3)ccc2S1(=O)=O	T cruzi growth-1 105 | T cruzi growth-2 106 | T cruzi growth-3 inactive | 3T3 cytotox inactive | NIH3T3 tox 2 50
C[C@@H]1CN([C@@H](C)CO)S(=O)(=O)c2ccc(C#Cc3ccccc3F)cc2O[C@H]1CN(C)C(=O)Cc1ccccc1	T cruzi growth-1 120.2 | T cruzi growth-2 101.9 | T cruzi growth-3 109.9 | 3T3 cytotox 55.6 | NIH3T3 tox 2 91.7
COc1cccc(-c2ccc([C@H]3[C@H]4CN(C(=O)c5ccc6c(c5)OCO6)CCCCN4[C@H]3CO)cc2)c1	none
C[C@@H]1CN([C@H](C)CO)C(=O)c2cc(NC(=O)CCC(F)(F)F)ccc2O[C@@H](C)CCCCO[C@H]1CN(C)C(=O)Nc1cccc2ccccc12	none
CN(C)C(=O)c1ccc(-c2ccc([C@H]3[C@@H](CO)N4CCCCN(Cc5cccnc5)C[C@H]34)cc2)cc1	T cruzi growth-1 inconclusive | T cruzi growth-2 104 | T cruzi growth-3 inactive | 3T3 cytotox inactive | NIH3T3 tox 2 inactive
C[C@H](CO)N1C[C@H](C)[C@@H](CN(C)S(=O)(=O)c2cccc(F)c2)Oc2ncc(C#CC3CC3)cc2C1=O	none (no result: C diff growth)
C[C@@H]1CCCCO[C@@H](CN(C)C(=O)Nc2ccc(F)cc2)[C@@H](C)CN([C@H](C)CO)C(=O)c2cc(NC(=O)Nc3ccccc3)ccc2O1	none
OC[C@H]1CC[C@@H]2O[C@H](CCc3ccc(C#CCc4ccccc4)cc3)[C@@H](n3cc(-c4ccccc4)nn3)C[C@@H]2O1	Pf Dd2 inh inconclusive (no result: T cruzi growth-1)
COc1ccccc1C#Cc1ccc2c(c1)[C@@H]1[C@@H](CCN1C(=O)c1cccc(F)c1)[C@H](CO)N2	none (no result: T cruzi growth-1)
CN(C)C(=O)c1ccc(-c2ccc3c(c2)[C@H]2[C@H](CCN2C(=O)c2ccccn2)[C@H](CO)N3)cc1	none
C[C@H]1CN([C@@H](C)CO)C(=O)Cc2cc(NC(=O)Nc3cccc4ccccc34)ccc2O[C@@H]1CN(C)CC1CC1	none
COc1ccc(-c2ccc([C@H]3[C@@H](CO)N4CCCCN(C(=O)c5ccc6c(c5)OCO6)C[C@@H]34)cc2)cc1	T cruzi growth-1 118 | T cruzi growth-2 107 | T cruzi growth-3 inactive | 3T3 cytotox 46 | NIH3T3 tox 2 43
COc1ccc(NC(=O)N(C)C[C@@H]2Oc3cc(C#CCC(C)C)ccc3S(=O)(=O)N([C@@H](C)CO)C[C@H]2C)cc1	none
C[C@@H]1CN([C@@H](C)CO)S(=O)(=O)c2ccc(C#Cc3cccc(F)c3)cc2O[C@@H]1CN(C)S(=O)(=O)c1cn(C)cn1	none
